# Source: PubChem BioAssay (Tox21)
# Unmarked numbers belong to inactive results. Inconclusive results are not listed. A call without a number means that no potency is given here. Calls of active or inactive are those of the source. The call rests on the fitted dose curve; in most records, active means well fitted curve in the direction sought with a large enough effect in the repeat runs; inconclusive means weak or mixed curves; inactive means no such curve, though single readings can be large; an effect the other way counts as inactive or inconclusive.
# Assays:
# [1] = A CellTox Green Cytotoxicity Assay to monitor cytotoxicity in HEK293 cells - 40 hour (AID 1224871); further: nearly all actives have a fitted effect of over 45% in size; further: potency means the concentration at half of the fitted maximal effect
# In short: (§1)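 Cells (HEK293, 600/well) and dye reagent are dispensed together. After 5 h at 37 C, 23 nL compound is pinned in. Plates stay at 37 C for 40 h with fluorescence read at 0h, 8h, 16h, 24h, 32h and 40h.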
# [2] = qHTS RealTime-Glo MT Cell Viability Assay in HEK293 cells - 16 hour (AID 1224872); further: nearly all actives have a fitted effect of over 50% in size; further: potency means the concentration at half of the fitted maximal effect
# In short: (§2)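 Quantitative high-throughput screen of the Tox21 10K library in HEK293: cells and RealTime-Glo reagents plated together, compound added at 5 h, luminescence monitored through 40 h at 37 C.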
# [3] = qHTS RealTime-Glo MT Cell Viability Assay in HepG2 cells - 8 hour (AID 1224873); further: nearly all actives have a fitted effect of over 55% in size; further: potency means the concentration at half of the fitted maximal effect
# In short: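 HepG2 cells mixed with RealTime-Glo MT reagents (NanoLuc plus cell-permeant prosubstrate) were seeded at 600 cells/well, incubated 5 h at 37 C/5% CO2, then pinned with compounds in DMSO; nonlytic luminescence tracked viability during 40 h treatment.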
# [4] = qHTS RealTime-Glo MT Cell Viability Assay in HEK293 cells - 40 hour (AID 1224874); settings: RealTime-Glo luminescence; max response: hits give low values; further: nearly all actives have a fitted effect of over 50% in size; further: potency means the concentration at half of the fitted maximal effect
# In short: (§3)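 Real-time viability in HEK293: signal arises when living cells convert a prosubstrate for NanoLuc in the medium, so luminescence tracks viable cell number. Compound (23 nL, DMSO) added 5 h post-seeding; kinetic reads at 0–40 h, 37 C.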
# [5] = A CellTox Green Cytotoxicity Assay to monitor cytotoxicity in HEK293 cells - 24 hour (AID 1224875); further: nearly all actives have a fitted effect of over 45% in size; further: potency means the concentration at half of the fitted maximal effect
# In short: as §1
# [6] = A CellTox Green Cytotoxicity Assay to monitor cytotoxicity in HepG2 cells - 16 hour (AID 1224876); further: nearly all actives have a fitted effect of over 45% in size
# In short: (§4)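 Cells and non-lytic dye reagent are dispensed together (600 HepG2 cells/well) and incubated 5 h before DMSO compound transfer. Kinetic fluorescence is then recorded in the same wells during 40 h at 37 C.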
# [7] = qHTS RealTime-Glo MT Cell Viability Assay in HepG2 cells - 32 hour (AID 1224877); further: nearly all actives have a fitted effect of over 55% in size; further: potency means the concentration at half of the fitted maximal effect
# In short: (§5)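 Compound treatment began 5 h after plating HepG2 cells (600/well) with NanoLuc luciferase and prosubstrate. Plates stayed at 37 C for 40 h; luminescence was captured at six time points, 0 h through 40 h.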
# [8] = A CellTox Green Cytotoxicity Assay to monitor cytotoxicity in HepG2 cells - 24 hour (AID 1224878); further: nearly all actives have a fitted effect of over 45% in size; further: potency means the concentration at half of the fitted maximal effect
# In short: as §4
# [9] = A CellTox Green Cytotoxicity Assay to monitor cytotoxicity in HepG2 cells - 40 hour (AID 1224879); further: nearly all actives have a fitted effect of over 40% in size; further: potency means the concentration at half of the fitted maximal effect
# In short: as §4
# [10] = qHTS RealTime-Glo MT Cell Viability Assay in HEK293 cells - 0 hour (AID 1224880)
# In short: as §3
# [11] = A CellTox Green Cytotoxicity Assay to monitor cytotoxicity in HEK293 cells - 32 hour (AID 1224881); further: nearly all actives have a fitted effect of over 40% in size; further: potency means the concentration at half of the fitted maximal effect
# In short: as §1
# [12] = A CellTox Green Cytotoxicity Assay to monitor cytotoxicity in HepG2 cells - 0 hour (AID 1224882); further: nearly all actives have a fitted effect of over 35% in size
# In short: as §4
# [13] = A CellTox Green Cytotoxicity Assay to monitor cytotoxicity in HepG2 cells - 32 hour (AID 1224883); further: nearly all actives have a fitted effect of over 50% in size; further: potency means the concentration at half of the fitted maximal effect
# In short: as §4
# [14] = A CellTox Green Cytotoxicity Assay to monitor cytotoxicity in HEK293 cells - 8 hour (AID 1224884); further: nearly all actives have a fitted effect of over 35% in size
# In short: as §1
# [15] = qHTS RealTime-Glo MT Cell Viability Assay in HepG2 cells - 16 hour (AID 1224885); further: nearly all actives have a fitted effect of over 50% in size; further: potency means the concentration at half of the fitted maximal effect
# In short: as §5
# [16] = qHTS RealTime-Glo MT Cell Viability Assay in HepG2 cells - 0 hour (AID 1224889); further: nearly all actives have a fitted effect of over 50% in size
# In short: as §5
# [17] = A CellTox Green Cytotoxicity Assay to monitor cytotoxicity in HepG2 cells - 8 hour (AID 1224890); further: nearly all actives have a fitted effect of over 45% in size
# In short: as §4
# [18] = qHTS RealTime-Glo MT Cell Viability Assay in HEK293 cells - 24 hour (AID 1224886); further: nearly all actives have a fitted effect of over 50% in size; further: potency means the concentration at half of the fitted maximal effect
# In short: as §2
# [19] = qHTS RealTime-Glo MT Cell Viability Assay in HEK293 cells - 8 hour (AID 1224887); further: nearly all actives have a fitted effect of over 50% in size; further: potency means the concentration at half of the fitted maximal effect
# In short: as §3
# [20] = A CellTox Green Cytotoxicity Assay to monitor cytotoxicity in HEK293 cells - 16 hour (AID 1224888); further: nearly all actives have a fitted effect of over 35% in size
# In short: as §1
structure (smiles),measurement,setting,value
CC(C)OC(=O)c1ccccc1C(=O)OC(C)C,Potency,[1],inactive
same,Potency,[2],inactive
same,Potency,[3],inactive
same,max response,[4],-14%
same,Potency,[5],inactive
same,Potency,[6],inactive
same,Potency,[7],inactive
same,Potency,[8],inactive
same,Potency,[9],inactive
same,Potency,[10],inactive
same,Potency,[11],inactive
same,Potency,[12],inactive
same,Potency,[13],inactive
same,Potency,[14],inactive
same,Potency,[15],inactive
same,Potency,[16],inactive
same,Potency,[17],inactive
CCCCCC,Potency,[1],inactive
same,Potency,[2],inactive
same,Potency,[3],inactive
same,max response,[4],0.47%
same,Potency,[5],inactive
same,Potency,[6],inactive
same,Potency,[8],inactive
same,Potency,[9],inactive
same,Potency,[10],inactive
same,Potency,[11],inactive
same,Potency,[12],inactive
same,Potency,[13],inactive
same,Potency,[14],inactive
same,Potency,[15],inactive
same,Potency,[18],inactive
same,Potency,[19],inactive
same,Potency,[20],inactive
same,Potency,[17],inactive
O=S(=O)(Cl)c1c(Cl)cccc1Cl,Potency,[1],inactive
same,Potency,[2],inactive
same,Potency,[3],inactive
same,Potency,[5],inactive
same,Potency,[6],inactive
same,Potency,[7],inactive
same,Potency,[8],inactive
same,Potency,[9],inactive
same,Potency,[10],inactive
same,Potency,[11],inactive
same,Potency,[12],inactive
same,Potency,[13],inactive
same,Potency,[14],inactive
same,Potency,[15],inactive
same,Potency,[18],inactive
same,Potency,[19],inactive
same,Potency,[20],inactive
same,Potency,[16],inactive
same,Potency,[17],inactive
CCN(CC)CC(=O)Nc1c(C)cccc1C(=O)OC,Potency,[1],inactive
same,Potency,[2],inactive
same,Potency,[3],inactive
same,max response,[4],0.513%
same,Potency,[5],inactive
same,Potency,[6],inactive
same,Potency,[8],inactive
same,Potency,[9],inactive
same,Potency,[10],inactive
same,Potency,[11],inactive
same,Potency,[12],inactive
same,Potency,[13],inactive
same,Potency,[14],inactive
same,Potency,[15],inactive
same,Potency,[18],inactive
same,Potency,[19],inactive
same,Potency,[17],inactive
CCC(CO)(CO)[N+](=O)[O-],Potency,[1],inactive
same,Potency,[2],inactive
same,Potency,[3],inactive
same,max response,[4],1.66%
same,Potency,[5],inactive
same,Potency,[10],inactive
same,Potency,[11],inactive
same,Potency,[12],inactive
same,Potency,[14],inactive
same,Potency,[15],inactive
same,Potency,[18],inactive
same,Potency,[19],inactive
same,Potency,[16],inactive
same,Potency,[17],inactive
CNC1CCCN(c2c(F)cc3c(=O)c(C(=O)O)cn(C4CC4)c3c2OC)C1 (configuration not stated),Potency,[1],inactive
same,Potency,[2],inactive
same,Potency,[3],inactive
same,Potency,[5],inactive
same,Potency,[6],inactive
same,Potency,[7],inactive
same,Potency,[8],inactive
same,Potency,[9],inactive
same,Potency,[10],inactive
same,Potency,[11],inactive
same,Potency,[12],inactive
same,Potency,[13],inactive
same,Potency,[14],inactive
same,Potency,[15],inactive
same,Potency,[18],inactive
same,Potency,[19],inactive
same,Potency,[20],inactive
same,Potency,[16],inactive
same,Potency,[17],inactive
COc1ccc(C(=O)NCc2ccc(OCCN(C)C)cc2)cc1OC,Potency,[1],inactive
same,Potency,[2],inactive
same,Potency,[3],inactive
same,max response,[4],2.93%
same,Potency,[5],inactive
same,Potency,[6],inactive
same,Potency,[8],inactive
same,Potency,[9],inactive
same,Potency,[10],inactive
same,Potency,[11],inactive
same,Potency,[12],inactive
same,Potency,[13],inactive
same,Potency,[14],inactive
same,Potency,[15],inactive
same,Potency,[18],inactive
same,Potency,[19],inactive
same,Potency,[20],inactive
same,Potency,[17],inactive
O=[N+]([O-])C1(Br)COCOC1,Potency,[1],49 µM (active)
same,Potency,[2],38.9 µM (active)
same,Potency,[3],54.9 µM (active)
same,Potency,[4],34.7 µM (active)
same,Potency,[5],54.9 µM (active)
same,Potency,[7],49 µM (active)
same,Potency,[8],54.9 µM (active)
same,Potency,[9],43.6 µM (active)
same,Potency,[10],inactive
same,Potency,[11],54.9 µM (active)
same,Potency,[12],inactive
same,Potency,[13],49 µM (active)
same,Potency,[15],49 µM (active)
same,Potency,[18],38.9 µM (active)
same,Potency,[19],49 µM (active)
